Assay results: PubChem BioAssay AID463173 (ICCB-Longwood Screening Facility, Harvard Medical School, 2010)
The whole screen tested about 52,000 compounds, of which about 4,300 (8.3%) were called active. The sample holds actives, similar compounds and a random draw of the others, so the mix is not that of the screen. Values without a mark were called inactive. Rule as the data show it: active = survival mostly below about 52% (no sharp cut-off); inactive = mostly above about 56%.

system: DeltatarO mutant; experiment: S. aureus survival, RN4220 and DeltatarO strains – OD600, teichoic acid synthesis inhibitors, primary screen (AID 463173); conditions: S. aureus RN4220 wild type/DeltatarO growth, OD600, 18 h, hits give low values, screened at 18.75 µg/mL (by protocol)

In order of falling survival:
1. CCc1ccc(-n2c(=O)c3c4c(sc3n(CC(=O)c3ccc(Cl)cc3)c2=O)CCC4)cc1  142%
2. CC1=C(C(=O)Nc2ccc(C)cc2C)C(c2ccc(O)cc2)n2nc(SCC(=O)c3ccc(C)cc3)nc2N1 (stereo not drawn)  125%
3. CCOc1ccccc1NC(=O)C(CC)Sc1nc2ccncc2[nH]1 (stereo not drawn)  122%
4. CCOc1ccc(C2CC(=O)Nc3cc4c(cc32)OCO4)cc1OC (stereo not drawn)  120%
5. Cc1ccc(CCNC(=O)c2c(C)oc3ncn(CC(C)C)c(=O)c23)cc1  119%
6. Cn1c(=O)n(C)c2cc(NS(=O)(=O)c3ccc(Cl)cc3)c(NCc3ccccc3)cc21  117%
7. Cn1c(SCC(=O)O)nc2ccccc21  109%
8. Cn1c(=O)c2c(nc(Oc3ccc(C#N)cc3)n2Cc2ccc(Cl)cc2Cl)n(C)c1=O  106%
9. CN(C)c1ccc(-c2cc(-c3ccccc3)c(C#N)c(N)n2)cc1  105%
10. COc1ccc(C2(NC(=O)c3ccc(Cn4cc(Cl)cn4)o3)CCCCC2)cc1  102%
11. CCc1ccc(NC(=O)N(Cc2c[nH]c3ccccc23)C2CCCCCC2)cc1  102%
12. O=C(/C=N/O)NCCN1CCCCC1  98%
13. CCOc1ccccc1N(CC)C(=O)Nc1cn(C)c(=O)c2ccccc12  94%
14. c1ccc(CNc2nnnn2-c2ccccc2)cc1  93%
15. NS(=O)(=O)c1ccc(CCNc2ncnc3c2cnn3-c2cccc(Cl)c2)cc1  93%
16. COc1ccc(N2CCN(C(=O)COCc3cc(-c4ccc5c(c4)OCO5)on3)CC2)cc1  92%
17. CCN(CC)C(=O)c1ccccc1NC(=O)c1ccccc1  92%
18. O=C(Cc1ccc(Cl)cc1)NCCN1CCOCC1  91%
19. CC(C)n1cc2c(c1-c1ccccc1Cl)c(=O)n(C)c(=O)n2C  89%
20. Cc1ccc(NC(=O)Nc2cn(C)c(=O)c3ccccc23)c(Cl)c1  89%
21. Cc1oc2ncn(CC(C)C)c(=O)c2c1C(=O)NCCCN1CCCCC1C (stereo not drawn)  87%
22. O=c1c2ccccc2n(Cc2c(F)cccc2Cl)c(=O)n1CCc1ccccc1  85%
23. CCCc1ncc(C(O)c2ccccc2OC)n1C (stereo not drawn)  85%
24. O=C(Cn1c(=O)oc2cc(S(=O)(=O)N3CCCCCC3)ccc21)Nc1ccc(F)cc1F  84%
25. CCc1ccc(NC(=O)N(Cc2c[nH]c3ccccc23)C2CCCCC2)cc1  84%
26. CCOc1ccc2c(c1)c(=O)c(C(=O)c1ccccc1)cn2Cc1ccccc1F  83%
27. COc1ccc(Cl)cc1NC(=O)Cn1cc(S(=O)(=O)Cc2cccc(Cl)c2)c2ccccc21  83%
28. COc1cc(OC)cc(-n2c(=O)c3ccccc3n(CC(=O)NCCc3ccc(OC)c(OC)c3)c2=O)c1  83%
29. COc1ccc(CCNC(=O)Cn2c(=O)c3sccc3n(CC(=O)Nc3cccc(C(F)(F)F)c3)c2=O)cc1OC  82%
30. COc1ccc(-c2nc3ccccc3n3c(-c4ccccc4)c4c(=O)n(C)c(=O)n(C)c4c23)cc1  80%
31. Cc1cc2c(cc1C)-n1c(-c3ccccc3)c3c(=O)n(C)c(=O)n(C)c3c1C(c1ccco1)N2 (stereo not drawn)  80%
32. C=CCn1c(=O)[nH]c2c1c(=O)n(C)c(=O)n2C  80%
33. COc1cc(NC(=O)N2CCC(CN3CCCC3)CC2)cc(OC)c1OC  79%
34. CCCOc1ccc(CNC(=O)C2CCN(C(=O)c3sccc3-n3cccc3)CC2)cc1  79%
35. CCOc1ccc(NC(=O)N(Cc2c[nH]c3ccccc23)C2CCCCCC2)cc1  79%
36. Cn1c(=O)c2c(-c3ccccc3)n3c(c2n(C)c1=O)C(c1ccco1)Nc1ccccc1-3 (stereo not drawn)  77%
37. CCOC(=O)c1ccc(NC(=O)c2c(NCc3cccc(OC)c3OC)sc3c2CCC3)cc1  77%
38. COc1cccc(NC(=O)Cn2c(=O)n(CC(=O)NCc3ccc(C)cc3)c(=O)c3sccc32)c1  77%
39. CCN(CC)S(=O)(=O)c1ccc2c(c1)N(CC(=O)NCCCN1CCN(c3ccccc3F)CC1)C(=O)CO2  77%
40. CC(C)c1cnc2c(c1SCC(=O)NCc1ccccc1)c(=O)n(C)c(=O)n2C  77%
41. COc1ccc(-c2c3c(=O)n(C)c(=O)n(C)c3c3n2-c2ccccc2NC3c2ccccc2OC)cc1 (stereo not drawn)  74%
42. CCOc1ccc(NC(=O)N(Cc2c[nH]c3ccccc23)C2CCCCC2)cc1  74%
43. COc1cccc(C(c2c(O)cc(C)n(Cc3ccco3)c2=O)N2CCC(C)CC2)c1 (stereo not drawn)  74%
44. COc1ccc(OCC(=O)Nn2cnnc2)cc1  73%
45. Cc1ccc(S(=O)(=O)Nc2cc3c(cc2NCc2ccccc2)n(C)c(=O)n3C)cc1  73%
46. CCCCC(CC)CNC(=O)CN(C)S(=O)(=O)c1ccc2c(c1)c(=O)n(C)c(=O)n2C (stereo not drawn)  73%
47. O=C(O)CCSc1nnnn1-c1ccccc1  73%
48. CCOc1ccc(NC(=O)Cn2c(=O)n(CC(=O)NCCc3ccccc3)c(=O)c3sccc32)cc1  71%
49. CC1=CC(C)C(/C=N/N=C(N)N)C(C)C1 (stereo not drawn)  71%
50. CCOC(=O)C1=C(CN2CCN(c3ccccc3OC)CC2)NC(=O)NC1c1ccccc1 (stereo not drawn)  70%
51. O=C(CSc1nc(=O)n(Cc2ccco2)c2c1CCC2)NCc1ccc(Cl)cc1  69%
52. Cc1ccc(S(=O)(=O)N2CCCc3cc(NS(=O)(=O)c4cccc(Cl)c4)ccc32)cc1  68%
53. Cc1ccc(C2Nc3cc(C)c(C)cc3-n3c(-c4ccccc4)c4c(=O)n(C)c(=O)n(C)c4c32)o1 (stereo not drawn)  68%
54. COc1cc(NC(=O)Nc2nnc(N3CCCCC3)s2)cc(OC)c1  68%
55. Cn1c(=O)n(C)c2cc(NS(=O)(=O)c3ccccc3)c(NCc3ccccc3)cc21  68%
56. COc1ccccc1CCNC(=O)Cc1c(C)c2cc3c(C)coc3cc2oc1=O  68%
57. CCN(C(=O)c1ccc(C(=O)N(CC)c2ccccc2C)cc1)c1ccccc1C  68%
58. COCCN(CCOC)c1ncnc2c1c(-c1ccccc1)cn2-c1ccc(C)c(Cl)c1  67%
59. Cc1ccc(-c2nnc(Nc3cccc(Cl)c3)c3ccccc23)cc1S(=O)(=O)N1CCCCC1  65%
60. CCCSc1nc(-c2ccc(OC)cc2)cc(-c2ccccc2OC)c1C#N  64%
61. COc1ccc(C(=O)N(Cc2ccc(N(C)C)cc2)CC2CCCO2)cc1 (stereo not drawn)  63%
62. Cc1cc(=O)n2c(C(=O)Nc3ccc(Br)cc3)c(C(=O)Nc3ccccc3)sc2n1  62%
63. Cc1cccc(C)c1NC(=O)CN(Cc1ccc(Br)cc1)S(=O)(=O)c1ccccc1  60%
64. Cc1ccc(C2Nc3ccccc3-n3c(-c4ccccc4)c4c(=O)n(C)c(=O)n(C)c4c32)o1 (stereo not drawn)  59%
65. Cn1c(=O)n(C)c2cc(NS(=O)(=O)c3ccc(Br)cc3)c(NCc3ccccc3)cc21  57%
66. COc1ccccc1C1Nc2ccccc2-n2c(-c3ccccc3)c3c(=O)n(C)c(=O)n(C)c3c21 (stereo not drawn)  53%
67. COc1ccc(-c2c3c(=O)n(C)c(=O)n(C)c3c3n2-c2ccccc2NC3c2ccco2)cc1 (stereo not drawn)  50%
68. Cc1ccc(C(=O)N(Cc2ccc(N(C)C)cc2)CC2CCCO2)cc1 (stereo not drawn)  50%
69. Cc1ccc(Nc2c(-c3cccc(Cl)c3)nc3cccc(C)n23)cc1  49%
70. COc1ccc(/C=C/C(=O)Nc2nc(-c3cccs3)ns2)cc1OC  48%
71. O=C(Cn1nnc2sc(-c3ccccc3)cc2c1=O)Nc1cccc(C(F)(F)F)c1  40%

For `COc1ccccc1-c1cc(-c2ccc(O)cc2)nc(N)c1C#N`, the survival was 12% (active).
For `Cc1ccc(-c2c3c(=O)n(C)c(=O)n(C)c3c3n2-c2ccccc2NC3c2ccc(C)cc2O)cc1` (stereo not drawn), the survival was 2% (active).
`Cn1c(=O)c2c(-c3ccccc3)n3c(c2n(C)c1=O)C(c1cc(Cl)ccc1O)Nc1ccccc1-3` (stereo not drawn) was tested, and the survival was 1% (active).
With `COc1ccc(-c2c3c(=O)n(C)c(=O)n(C)c3c3n2-c2ccccc2NC3c2ccc(O)cc2O)cc1` (stereo not drawn) the survival was 0% (active).
In the case of `COc1ccc(O)c(C2Nc3ccccc3-n3c(-c4ccccc4)c4c(=O)n(C)c(=O)n(C)c4c32)c1` (stereo not drawn), the survival is reported as 3% (active).
With `Cn1c(=O)c2c([nH]c(=O)n2Cc2ccc(Cl)cc2Cl)n(C)c1=O` the survival was 42% (active).
`CN(C(=O)Nc1cn(C)c(=O)c2ccccc12)c1ccccc1` was tested, and the survival was -5% (active).
For `CCc1ccc(NC(=O)N(Cc2cn(CC)c3ccccc23)C2CCCCC2)cc1`, the survival was -13% (active).
In the case of `CCOc1ccc(NC(=O)N(Cc2cn(CC)c3ccccc23)C2CCCCCC2)cc1`, the survival is reported as -12% (active).
In the case of `COc1cc(C(=O)N(Cc2ccc(N(C)C)cc2)CC2CCCO2)cc(OC)c1OC` (stereo not drawn), the survival is reported as 47% (active).
For `Cn1c(=O)n(C)c2cc(NS(=O)(=O)c3ccc(C(C)(C)C)cc3)c(NCc3ccccc3)cc21`, the survival was 43% (active).
For `CC(C)c1ccc(S(=O)(=O)Nc2cc3c(cc2NCc2ccccc2)n(C)c(=O)n3C)cc1`, the survival was 39% (active).
With `CCN(CC)C(=O)c1ccccc1C` the survival was 48% (active).
In the case of `CCS(=O)(=O)c1nnnn1-c1ccccc1`, the survival is reported as 9% (active).
`COc1cccc(NC(=O)Cn2c(=O)n(CC(=O)NCCc3ccccc3)c(=O)c3sccc32)c1` was tested, and the survival was 45% (active).
`COc1cc(NC(=O)Cn2c(=O)n(CC(=O)NCCc3ccc(OC)c(OC)c3)c(=O)c3sccc32)cc(OC)c1` was tested, and the survival was 49% (active).
With `CC(C)c1ncc(C(O)c2cccc3ccccc23)n1C` (stereo not drawn) the survival was 56% (active).
